# TSG101-PTAP inh = qHTS Assay for Iinhibitors of HIV-1 Budding by Blocking the Interaction of PTAP/TSG101. Potency, µM (series often up to 115 µM), without a hit: at the highest dose activity change, negative = inhibition, actives largely listed as inhibitors. AID 493005, 2010. 340,000 tested, under 10 active. Tumor susceptibility gene 101 protein (Homo sapiens), Q99816. Fluorescence polarization, FITC-PTAP peptide / Tsg101 binding; active means well fitted inhibition curve with a large enough effect in the main read-out, with a control signal flat, not every such curve was filed as active; inconclusive means small, poorly fitted or top-dose-only effect, or effect the other way, or a change in a side signal; inactive means no such curve, though single readings can be large or run the other way; further: % of control where 0% means no effect
#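 FP read-out: FITC-PTAP peptide, 50 nM final, binding Tsg101 binding domain, 10 uM final; 20 min, r.t.; 10 mM HEPES pH 7.5, 0.15 M NaCl, 0.01% Tween 20, 3 mM EDTA, 0.1 mM TCEP.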
# 12-LOX inh = Primary qHTS assay for inhibitors of human arachidonate 12S-lipoxygenase (ALOX12): Round 2; Polyunsaturated fatty acid lipoxygenase ALOX12 (Homo sapiens), P18054; purified 12hLO, xylenol orange hydroperoxide absorbance; Potency, µM (top dose mostly 108 µM), inactives show at the top dose activity change, negative = inhibition, usual class: inhibitors; 580,000 compounds, 1.1% hits; further: on the % scale 0 is the no-effect control and ±100 the full control effect
#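 Hydroperoxide product was detected by ferrous iron/xylenol orange as the 573 to 405 nm absorbance ratio. Arachidonic acid at 40 uM (final) was turned over for 30 min at room temperature by 150 nM human 12hLO, pH 7.0 Hepes buffer, after 15 min compound preincubation.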
# Eya2 inh = qHTS Assay for Inhibitors of the Phosphatase Activity of Eya2 | Protein phosphatase EYA2 (Homo sapiens), O00167 | recombinant Eya2, OMFP fluorescence dephosphorylation (OMFP is methylfluorescein phosphate) | Potency, µM (highest dose often 76.9 µM), for inactives: at the highest dose activity, negative = inhibition, hits mostly inhibitors | 330,000 compounds, 0.006% hits; further: on the % scale 0 is the no-effect control and ±100 the full control effect
#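 Eya2 protein (added as 0.2 uM solution) was preincubated with compound for 10 min at ambient temperature in 50 mM HEPES pH 7.5, 50 mM NaCl, 5 uM MgCl2, 0.05% BSA, 1 mM DTT. OMFP (added at 50 uM) then reacted 10 min; fluorescence read at 485/525 nm.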
# USP2a inh = qHTS Assay for Inhibitors of Ubiquitin-specific Protease USP2a Using CHOP2 as the Reporter; AID 463254, 2010; 330,000 compounds, 0.01% hits; USP2 core, Ub-CHOP2 coupled fluorogenic reporter, 485/531; Potency, µM (top dose mostly 38.3 µM), inactives show at the top dose activity change, negative = inhibition, actives largely listed as inhibitors;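 further: plate controls were DMSO wells for no effect and full inhibition by NEM control for full effect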
#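 Deubiquitinase activity read as fluorescence (485/531 nm) after Ub-CHOP2 cleavage activates the enterokinase reporter on its substrate; USP2 core 10nM, Ub-CHOP2 and substrate 25nM each, 30min compound preincubation then 60min RT; data normalized to NEM, curves fitted.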
# * hit, by the source's call; ? = inconclusive; nt = no result shown; ! = not confirmed by another sample; [ ] = dose if it differs, or a comment. In the library only some 1.1% were active in any assay of this set; here they are far more common. Unless noted, the call rests on the fitted dose curve; in most records, active means well fitted curve in the direction sought with a large enough effect; inconclusive means small, poorly fitted or top-dose-only effect, or another doubt; inactive means no such curve, though single readings can be large; an effect the other way counts as inactive or inconclusive. Potency means the concentration at half of the fitted maximal effect.
SMILES,TSG101-PTAP inh,12-LOX inh,Eya2 inh,USP2a inh
Cc1ccc(/C=C/C(=O)c2ccccc(=O)c2O)cc1C,-3%,45µM*,-5%,-1%
Oc1ccc(/C=N/n2c(COc3ccccc3)n[nH]c2=S)c(O)c1,-9%,45µM*,-13%,-4%
Cn1c(=O)c2ccnn2c2ccc(C(=O)Nc3ccc4c(c3)OCCO4)cc21,nt,9%,nt,nt
CSc1nnc(-c2cc(Br)ccc2NC(C)=O)c(=O)[nH]1,nt,0%,nt,nt
Cn1c(=O)c2c(ncn2CCNc2cccc(Cl)c2)n(C)c1=O,nt,-18%,nt,nt
O=S(=O)(Nc1ccc(Cl)nn1)c1ccccc1,-3%,-10%,0%,1%
O=C(CCOc1ccccc1)OCC(=O)c1cc2ccccc2o1,-2%,-2%,-21%,0%
CCCN1CCCC12Cc1ccccc1CN(C(=O)C(C)C)C2 (stereo unspecified),nt,56%,nt,nt
C[C@@H](NC(=O)c1ccc(F)cc1)c1onc(-c2ccccc2)c1C(=O)O,nt,20%[176 µM],nt,nt
C=CCN(CC=C)S(=O)(=O)c1ccc(NC(=S)NC(=O)c2ccc(-c3ccccc3)cc2)cc1,0%,3.2µM*,22%,0%
O=C1NCc2ccccc2CC12CCCN2CC1CCCCC1 (stereo unspecified),nt,7%[6.33 µM],nt,nt
COCCN(Cc1nccs1)C(=O)c1cnc(-c2ccccn2)[nH]c1=O,nt,128%,nt,nt
COc1cc(C)ccc1OCc1ccc(C(N)=O)cc1,nt,1%,nt,nt
COC1=C(OC)C(=O)C(Sc2ccc3ccccc3c2)=CC1=O,-1%,2µM*,nt,nt
C#CCOCCOCCOCCNc1nc(N2CCN(C(=O)CCCCCCCCCCNC(=O)[C@H](CCCCN)n3cc(C[C@@H](C)CC)nn3)CC2)nc(N2CCN(C(=O)CCCCCCCCCCNC(=O)[C@H](CCCN=C(N)N)n3cc(C[C@@H](C)CC)nn3)CC2)n1,12%,nt,?,10µM*
CN1CC(=O)N(c2ccccc2)Cc2c1ncnc2N1CCC(O)CC1,nt,42%,nt,nt
O=C(O)CCC(=O)Nc1sc2c(c1C(=O)Nc1ccccc1)CCCCC2,-1%,14µM*!,4%,4%
CC(C)=CCc1c(O)cc2c(c1O)C(=O)CC(c1ccccc1)O2 (stereo unspecified),-1%,8%,nt,nt
COc1ccc(-n2nc(C)c([C@@H]3C=C[C@@H](NC(=O)NCc4ccccc4)C3)c2C)cc1,nt,4%[176 µM],nt,nt
O=C(NCc1ccco1)c1cc(-c2cccs2)nc2ccccc12,-4%,?,-27%,-1%
Cc1ccc(Cc2c(-c3ccco3)nc3c(C)cc(Br)cn23)cc1,nt,14µM*,nt,nt
COc1ccc2c(c1)CCC/C2=N\O,nt,-27%,nt,nt
CCCCOc1ccc(C(=O)NC(=S)NCCCO)cc1Br,nt,7.9µM*,nt,nt
COc1ccc(-c2noc3c2-c2nc(-c4ccccc4F)sc2CC3)cc1,4%,40µM*,7%,1%
O[C@@H]1C[C@@H](c2nc(Cc3ccc(F)cc3Cl)no2)N(Cc2ccco2)C1,nt,25µM*,nt,nt
SMILES,TSG101-PTAP inh,12-LOX inh,Eya2 inh,USP2a inh
CC(NC(=O)CCCc1c[nH]c2ccccc12)c1ccncc1 (stereo unspecified),nt,48%,nt,nt
CN(C)CCNc1oc(/C=C/c2cccs2)nc1C#N,nt,24%,nt,nt
Cc1nncn1CCN1C(=O)N(CCc2ccccc2)C2(CCNCC2)C1=O,nt,-24%,nt,nt
CC1(C)C2CC=C(/C=N/NC(=S)Nc3ccc(SC(F)F)cc3)C1C2 (stereo unspecified),nt,32µM*,nt,nt
CCCC1CCC(=O)O1 (stereo unspecified),nt,4%[176 µM],nt,nt
C=CCn1c(SCC(=O)N2c3ccccc3Sc3ccccc32)nnc1-c1ccco1,-2%,22µM*,-2%,0%
S=C(SSC(=S)N1CCOCC1)N1CCOCC1,nt,5µM*,nt,nt
COc1ccc(/C(C)=N/NC(=S)NCc2ccco2)cc1,0%,40µM*,-4%,2%
Fc1ccc(Br)cc1/C=N/Nc1c(Cl)cc(Cl)cc1Cl,nt,18µM*,nt,nt
CCOC(=O)C1=CNS(=O)(=O)NC1c1cccc(O)c1 (stereo unspecified),6%,10%,0%,2%

# Screens: PubChem BioAssay, National Center for Advancing Translational Sciences (NCATS)
